# Among all 2,100 compounds or so, about 940 (45%) were called active. Roughly 48% stayed inconclusive and do not appear here. Calls come from the whole dose curve; as a rule, active = well fitted inhibition curve with a large enough effect; inconclusive = small, poorly fitted or top-dose-only effect; inactive = no such curve, though single readings can be large or run the other way. So high a share suggests a set chosen from earlier hits. This is one part of the list.
# Assay: Confirmatory qHTS for Inhibitors of ATXN expression; note: nearly all actives have a fitted effect of over 65% in size
# Conditions: ATXN2-luciferase reporter cells, luminescence, 24 h; series mostly up to 11.5 µM
# How it was run: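 Cells carrying ATXN2-luciferase reporter exposed 24 h at 37 C to compound. Viability then read by CellTiter-Fluor (25 uM GF-AFC, 30 min), followed by SteadyGlo luminescence; medium-only wells set 100% inhibition.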
# Potency is the fitted concentration of half-maximal effect.
row,SMILES,Potency
1,COc1ccc(-c2csc3ncnc(Sc4nnnn4C)c23)cc1,3.16 µM (active)
2,CCn1c(/C=C/c2ccc([N+](=O)[O-])o2)nc2ccccc2c1=O,7.08 µM (active)
3,O=C(N/N=C/c1ccc(O)cc1O)/C(=C/c1ccccc1)CCO,0.794 µM (active)
4,Cc1cc(C(=O)CN2C(=O)c3ccccc3S2(=O)=O)c(C)n1C(C)C,1.58 µM (active)
5,O=C(CSc1n[nH]c(-c2ccccn2)n1)Nc1ccccc1,15.8 µM (active)
6,O=C(/C=C\c1ccco1)Nc1nc(-c2ccc3ccccc3c2)cs1,inactive
7,CCN(c1ccccc1)S(=O)(=O)c1ccc(C(=O)N(CCCN(C)C)c2nc3c(C)cccc3s2)cc1,25.1 µM (active)
8,O=C(Nc1nc(-c2ccccn2)cs1)c1ccccc1-n1cnnn1,2 µM (active)
9,COC1=CC(=O)C=C(OC)C1(O)CC(C)=O,inactive
10,COc1ccc(/C=C2\SC(=S)N(CCCC(=O)NNC(=O)c3ccccc3O)C2=O)cc1,3.98 µM (active)
11,COc1ccccc1N1CCN(Cc2ccc(O)c3ncccc23)CC1,0.562 µM (active)
12,O=C(COC(=O)c1cc([N+](=O)[O-])ccc1N1CCOCC1)Nc1ccc(Cl)cn1,6.31 µM (active)
13,O=C(Nc1ccc(Cl)cc1)Nc1ccc(N2CCCC2)c(S(=O)(=O)Nc2ccccc2Cl)c1,3.55 µM (active)
14,Cc1ccc(C(=O)NC(C)CCc2ccccc2)cc1S(=O)(=O)N1CCOCC1 (centres undefined),15.8 µM (active)
15,CCN1CCN(C2=C(NS(=O)(=O)c3ccc(C)cc3)C(=O)c3ccccc3C2=O)CC1,3.16 µM (active)
16,Cc1cc(C(=O)CN2C(=O)c3ccccc3S2(=O)=O)c(C)n1CC1CCCO1 (centres undefined),0.355 µM (active)
17,CCOc1ccccc1C(=O)Nc1ccc2nc(N3CCN(c4ncccn4)CC3)cc(C)c2c1,7.94 µM (active)
18,CCCc1cc(=O)[nH]c(-n2[nH]c3c(c2=O)CCCC3)n1,15.8 µM (active)
19,COc1ccc(N2C3=C(CC4=C2CC(C)(C)CC4=O)C(=O)CC(C)(C)C3)cc1,inactive
20,S=C(Nc1ccccc1)Nc1ccc(OCc2ccc(Cl)cc2Cl)cc1,2.51 µM (active)

row,SMILES,Potency
1,O=C(Nc1nccs1)c1cccc(N2C(=O)c3cccc4c([N+](=O)[O-])ccc(c34)C2=O)c1,20 µM (active)
2,CC(=O)NC(c1ccccc1)c1cc(Cl)c2cccnc2c1O (centres undefined),2.82 µM (active)
3,CCC(=O)NC(c1ccco1)c1cc(Cl)c2cccnc2c1O (centres undefined),2.82 µM (active)
4,CCCC[C@@H](CNC)NC[C@H](NCCCCC1CCCCC1)C(C)C,28.2 µM (active)
5,COc1ccc(-c2noc(CCCC(=O)NC3CCCC3)n2)cc1,8.91 µM (active)
6,CC(=O)N1CCCc2cc(S(=O)(=O)N3CCCC(C(=O)N4CCN(c5cc(C)ccc5C)CC4)C3)ccc21 (centres undefined),3.16 µM (active)
7,ClC(Cl)(Cl)c1nc2ccccc2n2nncc12,2.82 µM (active)
8,C=CCc1cccc(/C=N/NC(=O)CCC(=O)Nc2ccc(C)cc2)c1O,3.55 µM (active)
9,O=C(N/N=C\c1c(O)ccc2ccccc12)c1ccc(S(=O)(=O)N2CCCCC2)cc1,0.501 µM (active)
10,CCN1C(=O)/C(=C/c2nc3ccccc3c(=O)n2-c2ccccc2)c2ccccc21,25.1 µM (active)
11,CC(=O)NC(C)c1cc(Cl)c2cccnc2c1O (centres undefined),3.98 µM (active)
12,O=C(N/N=C/c1cc(Br)cc(Br)c1O)c1ccncc1,2.82 µM (active)
13,C=CCNc1oc(-c2ccc(Cl)cc2)nc1C#N,inactive
14,O=C(N/N=C/c1ccc([N+](=O)[O-])s1)c1ccccc1,12.6 µM (active)
15,CC(=O)NC(c1ccc2ccccc2c1)c1ccc2cccnc2c1O (centres undefined),0.141 µM (active)
16,Cc1cc(C)nc(NNS(=O)(=O)c2ccc(F)c(Cl)c2)n1,inactive
17,C/C(=N\N=C(N)N)c1ccc(Cl)cc1Cl,15.8 µM (active)
18,Cc1ccc(NC(=O)/C=C/c2ccc([N+](=O)[O-])s2)c(C)c1,1.41 µM (active)
19,Cc1nc2ccc(NC(=O)c3ccc(S(=O)(=O)N(C)c4ccccc4)cc3)cc2s1,2.24 µM (active)
20,O=C(CNC(=O)c1ccc2c(c1)OCO2)N/N=C/c1cc(Br)ccc1O,3.55 µM (active)

row,SMILES,Potency
1,N#C/C(=C\c1ccc([N+](=O)[O-])o1)c1nc2ccccc2[nH]1,3.55 µM (active)
2,Cc1csc(NC(=O)COCC(=O)O)c1-c1nc2ccccc2s1,15.8 µM (active)
3,O=C(CNC(=O)c1ccccc1F)N/N=C/c1cc(Br)ccc1OC(=O)/C=C/c1ccco1,11.2 µM (active)
4,COc1ccc(Cn2c(O)c(/C=N/NC(=O)c3cccnc3)c3ccccc3c2=O)cc1,14.1 µM (active)
5,CC(=O)c1cccc(-c2csc3ncnc(Sc4nnnn4C)c23)c1,11.2 µM (active)
6,CCC(=O)NC(=S)NNC(=O)c1ccc(OC)cc1,15.8 µM (active)
7,Cc1c(N/N=C(\C#N)C(=O)c2ccccc2)c(=O)n(-c2ccccc2)n1C,2.51 µM (active)
8,COc1cccc(-c2nc(N3CCN(C)CC3)c3ccccc3n2)c1O,3.16 µM (active)
9,CCOC(=O)c1c(C)oc2c(F)c(F)c(F)c(F)c2c1=O,3.98 µM (active)
10,CN1C(=O)/C(=C\c2ccccc2F)Sc2ccc(C(=O)NC3CCN(Cc4ccccc4)CC3)cc21,3.16 µM (active)
11,Cc1ccc(-n2c(-c3ccccc3)c[n+]3c2CCc2ccccc2-3)c(C)c1,0.794 µM (active)
12,Nc1c(C(=O)NCc2ccc(F)cc2)c2nc3ccccc3nc2n1CCCN1CCOCC1,3.16 µM (active)
13,Cc1ccccc1C(=O)N/N=C/c1ccc([N+](=O)[O-])s1,12.6 µM (active)
14,CCOC(=O)C(NS(=O)(=O)c1ccc(C)cc1)(C(F)(F)F)P(=O)(OCC(C)C)OCC(C)C (centres undefined),inactive
15,COC(=O)c1ccc2c(c1)C(C)(C)C(/C=C/c1ccc(OC)c(OC)c1OC)=[N+]2C,3.55 µM (active)
16,COc1cc(C(=O)O/N=C(\N)Cc2ccc([N+](=O)[O-])cc2)cc(OC)c1OC,2.82 µM (active)
17,Cc1cc2c(c(/C=C/C(=O)c3ccccc3)c1)OC1(C=C2)Oc2ccccc2C(=O)N1C (centres undefined),25.1 µM (active)
18,COCC(C)n1c(C)cc(C(=O)COC(=O)c2cccn2C)c1C (centres undefined),2.24 µM (active)
19,Cc1cc(=O)oc2c1c(C)nn2-c1cccc(Cl)c1,inactive
